Assay results: ChEMBL document CHEMBL1961873, “Compounds: GSK PKIS; Assays: Nanosyn kinase panel” (2012)

What was measured:
[1] = biological target: Serine/threonine-protein kinase pim-2 (Homo sapiens) (UniProt Q9P1W9); conditions: at 1 µM;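 further: each value is a mean of the inhibition measurements against the kinase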
[2] = biological target: Serine/threonine-protein kinase pim-3 (Homo sapiens) (UniProt Q86V86); conditions: at 0.1 µM
[3] = biological target: Serine/threonine-protein kinase pim-3 (Homo sapiens) (UniProt Q86V86); conditions: at 1 µM
[4] = biological target: T1, MAP kinase-activated protein kinase 5 (Homo sapiens) (UniProt Q8IW41); conditions: at 0.1 µM
T1 sequence (whole entry): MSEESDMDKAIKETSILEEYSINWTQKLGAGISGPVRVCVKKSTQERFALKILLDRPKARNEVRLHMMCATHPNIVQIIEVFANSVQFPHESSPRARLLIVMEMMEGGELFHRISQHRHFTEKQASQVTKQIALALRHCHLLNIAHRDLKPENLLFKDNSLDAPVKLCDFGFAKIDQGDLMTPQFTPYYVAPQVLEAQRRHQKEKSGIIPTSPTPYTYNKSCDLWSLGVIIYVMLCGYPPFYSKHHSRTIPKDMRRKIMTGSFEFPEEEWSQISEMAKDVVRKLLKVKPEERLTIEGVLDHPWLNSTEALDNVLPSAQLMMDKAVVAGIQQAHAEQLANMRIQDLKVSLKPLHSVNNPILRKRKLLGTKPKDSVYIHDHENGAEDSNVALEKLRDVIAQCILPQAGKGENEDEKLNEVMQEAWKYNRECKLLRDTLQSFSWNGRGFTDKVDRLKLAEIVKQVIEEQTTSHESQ

[5] = biological target: T1, MAP kinase-activated protein kinase 5 (Homo sapiens); conditions: at 1 µM
[6] = biological target: Serine/threonine-protein kinase SIK1 (Homo sapiens) (UniProt P57059); conditions: at 0.1 µM
Sequence of Serine/threonine-protein kinase SIK1 (Homo sapiens) (P57059 whole entry): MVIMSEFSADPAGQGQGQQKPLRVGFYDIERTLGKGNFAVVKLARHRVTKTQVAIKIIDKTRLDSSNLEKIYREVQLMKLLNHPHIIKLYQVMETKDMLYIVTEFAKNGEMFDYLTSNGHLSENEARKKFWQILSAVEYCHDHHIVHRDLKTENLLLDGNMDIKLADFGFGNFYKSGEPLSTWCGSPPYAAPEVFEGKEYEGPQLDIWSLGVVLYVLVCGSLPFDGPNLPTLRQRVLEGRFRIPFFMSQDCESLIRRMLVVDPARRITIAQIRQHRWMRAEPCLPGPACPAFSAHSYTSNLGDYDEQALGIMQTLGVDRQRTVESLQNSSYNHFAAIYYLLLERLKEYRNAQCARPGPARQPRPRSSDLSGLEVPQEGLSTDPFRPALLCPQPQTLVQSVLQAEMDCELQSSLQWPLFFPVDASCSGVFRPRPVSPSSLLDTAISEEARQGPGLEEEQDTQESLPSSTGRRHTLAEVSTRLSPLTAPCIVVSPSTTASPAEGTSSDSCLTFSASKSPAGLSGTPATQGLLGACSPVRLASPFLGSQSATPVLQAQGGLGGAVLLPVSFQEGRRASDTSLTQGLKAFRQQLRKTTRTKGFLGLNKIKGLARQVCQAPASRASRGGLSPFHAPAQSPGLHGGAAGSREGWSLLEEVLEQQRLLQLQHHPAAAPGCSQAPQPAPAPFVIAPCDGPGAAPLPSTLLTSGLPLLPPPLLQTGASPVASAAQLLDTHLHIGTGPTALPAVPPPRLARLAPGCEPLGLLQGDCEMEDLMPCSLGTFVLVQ

[7] = biological target: Serine/threonine-protein kinase SIK1 (Homo sapiens) (UniProt P57059); conditions: at 1 µM
[8] = biological target: Serine/threonine-protein kinase SIK2 (Homo sapiens) (UniProt Q9H0K1); conditions: at 0.1 µM
Sequence of Serine/threonine-protein kinase SIK2 (Homo sapiens) (Q9H0K1 whole entry, looked up): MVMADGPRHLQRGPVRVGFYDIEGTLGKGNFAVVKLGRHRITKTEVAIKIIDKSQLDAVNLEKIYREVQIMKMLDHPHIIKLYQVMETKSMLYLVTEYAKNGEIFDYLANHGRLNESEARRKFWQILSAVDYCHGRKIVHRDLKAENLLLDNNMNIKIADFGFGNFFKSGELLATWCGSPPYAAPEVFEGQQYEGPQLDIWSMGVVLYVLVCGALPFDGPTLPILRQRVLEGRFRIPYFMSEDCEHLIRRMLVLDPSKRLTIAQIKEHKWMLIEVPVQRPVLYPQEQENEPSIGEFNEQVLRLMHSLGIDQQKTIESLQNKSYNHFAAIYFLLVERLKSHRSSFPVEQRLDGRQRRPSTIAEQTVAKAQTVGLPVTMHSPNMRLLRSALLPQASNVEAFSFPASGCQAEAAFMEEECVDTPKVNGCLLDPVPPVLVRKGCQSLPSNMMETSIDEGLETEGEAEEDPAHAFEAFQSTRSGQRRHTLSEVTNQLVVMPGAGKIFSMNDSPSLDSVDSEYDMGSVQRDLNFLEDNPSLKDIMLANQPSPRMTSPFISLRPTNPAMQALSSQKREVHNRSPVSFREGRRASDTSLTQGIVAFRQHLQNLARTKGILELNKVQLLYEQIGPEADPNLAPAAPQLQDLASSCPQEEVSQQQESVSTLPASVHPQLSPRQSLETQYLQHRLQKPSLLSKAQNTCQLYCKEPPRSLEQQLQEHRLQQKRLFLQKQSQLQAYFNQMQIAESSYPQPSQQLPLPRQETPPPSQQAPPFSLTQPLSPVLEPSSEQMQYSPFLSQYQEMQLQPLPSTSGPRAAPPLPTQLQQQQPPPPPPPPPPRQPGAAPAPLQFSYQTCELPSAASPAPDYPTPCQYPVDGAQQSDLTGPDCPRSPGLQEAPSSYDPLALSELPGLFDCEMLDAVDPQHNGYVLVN

[9] = biological target: Serine/threonine-protein kinase SIK2 (Homo sapiens) (UniProt Q9H0K1); conditions: at 1 µM
[10] = biological target: T2, Serine/threonine-protein kinase TBK1 (Homo sapiens) (UniProt Q9UHD2); conditions: at 0.1 µM;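 further: values are the mean TBK1 inhibition, taken from the GSK PKIS screening data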
T2 sequence (whole entry): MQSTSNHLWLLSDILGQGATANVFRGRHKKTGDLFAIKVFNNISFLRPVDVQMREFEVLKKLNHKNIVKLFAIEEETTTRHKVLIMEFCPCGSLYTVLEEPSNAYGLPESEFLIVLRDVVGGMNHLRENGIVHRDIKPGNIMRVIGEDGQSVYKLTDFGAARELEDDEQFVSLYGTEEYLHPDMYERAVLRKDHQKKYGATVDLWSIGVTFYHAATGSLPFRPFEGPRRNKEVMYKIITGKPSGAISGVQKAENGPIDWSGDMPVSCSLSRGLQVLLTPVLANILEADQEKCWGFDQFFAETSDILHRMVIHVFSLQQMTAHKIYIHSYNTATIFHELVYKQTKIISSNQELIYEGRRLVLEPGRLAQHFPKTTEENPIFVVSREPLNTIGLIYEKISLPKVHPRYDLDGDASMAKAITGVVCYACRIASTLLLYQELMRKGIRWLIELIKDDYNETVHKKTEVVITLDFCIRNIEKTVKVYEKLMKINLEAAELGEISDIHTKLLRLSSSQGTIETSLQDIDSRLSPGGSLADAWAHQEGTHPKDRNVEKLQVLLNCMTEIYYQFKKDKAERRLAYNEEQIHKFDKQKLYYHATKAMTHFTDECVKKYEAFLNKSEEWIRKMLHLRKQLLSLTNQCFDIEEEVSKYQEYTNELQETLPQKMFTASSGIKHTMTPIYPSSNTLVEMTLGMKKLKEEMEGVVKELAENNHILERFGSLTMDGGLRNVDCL

Sequence of Serine/threonine-protein kinase pim-2 (Homo sapiens) (Q9P1W9 whole entry, looked up): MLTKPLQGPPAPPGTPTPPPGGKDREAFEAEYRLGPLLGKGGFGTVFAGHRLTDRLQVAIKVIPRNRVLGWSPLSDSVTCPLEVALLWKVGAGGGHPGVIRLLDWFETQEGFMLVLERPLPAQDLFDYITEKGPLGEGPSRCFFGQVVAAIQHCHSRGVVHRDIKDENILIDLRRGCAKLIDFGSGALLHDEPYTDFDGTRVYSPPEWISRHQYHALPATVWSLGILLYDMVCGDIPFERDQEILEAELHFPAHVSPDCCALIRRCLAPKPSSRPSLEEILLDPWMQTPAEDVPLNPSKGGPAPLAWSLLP

SMILES | inhibition [1] | inhibition [2] | inhibition [3] | inhibition [4] | inhibition [5] | inhibition [6] | inhibition [7] | inhibition [8] | inhibition [9] | inhibition [10]
Fc1ccc(-c2nn3ncccc3c2-c2ccnc(Nc3ccc4c(c3)OCCO4)n2)cc1 | -0.97% | -2.21% | -3.73% | 0.63% | 0.49% | 10.5% | 38.4% | 18.8% | 44.6% | 5.89%
COc1cc2c(cc1Nc1nc(Nc3ccsc3C(N)=O)c3cc[nH]c3n1)N(C(=O)CN(C)C)CCC2(C)C | 11.9% | 18.4% | 68.1% | 1.65% | 3.7% | 2.02% | 7.92% | 7.71% | 7.78% | 11.3%
CCn1c(-c2nonc2N)nc2cnc(Oc3cccc(NC(=O)c4ccc(N(C)C)cc4)c3)cc21 | 1.39% | -0.12% | 1.67% | 0.33% | -1.26% | 1.57% | 2.47% | 4.79% | 4.74% | 0.53%
CS(=O)(=O)CCNCc1coc(-c2ccc3ncnc(Nc4ccc(OCc5ccccc5)cc4)c3c2)c1 | 0.48% | 1.2% | 3.43% | 1.41% | 1.21% | 1.7% | 8.27% | -0.18% | 5.7% | 2.64%
COc1cc(Nc2nccc(Nc3ccc4c(C)n[nH]c4c3)n2)cc(OC)c1OC | 1.57% | 2.01% | -0.7% | -0.04% | -1.77% | 8.95% | 51.2% | 4.45% | 28% | 4.57%
CCn1cc(-c2ccnc3[nH]ccc23)c(-c2cccc(NC(=O)Nc3ccc(OCc4ccccc4)cc3)c2)n1 | 0.13% | -0.81% | -1.13% | -0.44% | -0.98% | 1.1% | 3.35% | -4.91% | -0.71% | -0.45%
CC(=O)Nc1cccc(C#Cc2cncnc2Nc2ccc(OCc3cccc(F)c3)c(Cl)c2)c1 | 1.31% | 2.57% | -1.69% | 0.16% | -0.79% | 4.24% | 2.15% | 1.42% | 1.44% | 1.95%
Clc1ccc(-c2nn3ncccc3c2-c2ccnc(Nc3ccccc3)n2)cc1 | 0.51% | 3.12% | 0.33% | 0.57% | -0.73% | 3.67% | 13.6% | -1.6% | 13.9% | 1.29%
O=C(O[C@H]1CN[C@H](C#Cc2cc3ncnc(Nc4ccc(Cc5ccccc5)cc4)c3s2)C1)N1CCOCC1 | 1.06% | 1.54% | 3.8% | 0.58% | -0.05% | 0.92% | -0.23% | -0.21% | -0.83% | -0.27%
CCOc1ccc2c(-c3ccnc(Nc4cccc(C(F)(F)F)c4)n3)cnn2n1 | -0.33% | -1.1% | -1.96% | 0.3% | -0.41% | 2.46% | 3.82% | 2.86% | 3.43% | 2.13%
NC(=O)c1sc(-n2cnc3ccc(C(F)(F)F)cc32)cc1OCc1ccccc1Br | -0.68% | 1.1% | 0.16% | 1.65% | 2.02% | 6.13% | 9.77% | 5.75% | 9.85% | 0.45%
CN1CCC(n2cnc(-c3ccc(F)cc3)c2-c2ccnc(Nc3ccccc3)n2)CC1 | 0.35% | 1.06% | 5.66% | 1.06% | 1.42% | 3.13% | 4.66% | 7.17% | 22.9% | 0.4%
CCNC(=O)O[C@H]1CN[C@H](C#Cc2cc3ncnc(Nc4ccc(OCc5cccc(F)c5)c(Cl)c4)c3s2)C1 | -0.15% | -0.41% | -2.78% | 0.89% | 0.04% | 9.17% | 7.09% | 4.37% | 4.15% | 1.48%
N#Cc1c(NC(=O)c2ccc(F)cc2)sc2c1CCCC2 | -0.05% | 0.71% | 1.6% | 0.52% | -0.3% | 1.57% | 3.96% | -1.57% | 8.23% | 0.78%
